Screening data as filed in PubChem.
An excerpt weighted towards active compounds, which were near 2.9% of everything screened.
NSD2 inh: NSD2 histone methyltransferase inhibitors, primary screen, biochemical, AlphaScreen, single concentration, set 2. Histone-lysine N-methyltransferase NSD2 (Homo sapiens), O96028. NSD2 peptide methylation, 120 min. inhibition, % at 12.5 µM. actives 0.54% (n = 310,000). AID 743445, 2014; in the data active = inhibition above about 50%
Wnt bcat act: Wnt/beta-catenin pathway activators, primary screen, cell-based, plate reader, single point | AID 743398, 2014 | Wnt/beta-catenin reporter cell assay, activator | actives 1.2% (n = 300,000) | activation, % at 9.35 µM; in the data active = activation above about 30%, passing the limit was not always enough;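 note: 0% = neutral control wells and 100% = positive control wells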
TRPM1 prom inh: inhibitors of MITF-dependent TRPM1 promoter reporter, primary screen, cell-based, SK-MEL-5, single point, luciferase | SK-MEL-5 TRPM1 promoter luciferase, 24 h | inhibition, % at 12.5 µM | actives 0.83% (n = 330,000);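 active = mean inhibition across replicates of 60% or more, whatever share of single replicates reaches that level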
Glyco luc inh: increase of ERlucT glycosylation luciferase signal, primary screen, N-linked glycosylation inhibitor project, D54 ERlucT cells, luminescence, set 2; D54 ERlucT glycosylation luciferase reporter, 24 h; percent of 100 nM tunicamycin response; reporter increase, % at 12.5 µM; actives 0.23% (n = 360,000); AID 588692, 2011;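 active = mean luciferase reporter signal, scaled so untreated is 0 and the glycosylation-blocking control 100, at or above a set limit in every replicate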;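 note: luciferase carries N-glycosylation sites so blocking glycosylation raises the light; 0% = median of neutral control wells and 100% = median of 100 nM tunicamycin wells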
PfHsp90 yeast 2: growth inhibition of PfHsp90-expressing yeast, primary screen, antimalarial PfHsp90 inhibitor project, S. cerevisiae, BacTiter-Glo luminescence, single point, set 2; AID 504621, 2011; actives 0.32% (n = 310,000); BacTiter-Glo ATP, 48 h; yeast lacking PDR1 and PDR3 efflux regulators; inhibition, % at 9.4 µM;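 active = every replicate shows inhibition above about 80%, whatever the replicate mean, limit read from the data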;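 note: 0% = DMSO neutral controls and 100% = 20 µM radicicol positive controls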
MITF act: activators of MITF-driven TRPM1 promoter reporter, primary screen, cell-based, SK-MEL-5, luciferase, single point; SK-MEL-5 TRPM1-promoter luciferase, 24 h; % of positive control, neutral wells = 0; AID 588334, 2011; activation, % at 12.5 µM; actives 0.75% (n = 300,000);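 active = mean activation of at least 80% with every replicate also reaching 80%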;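 note: 0% = neutral control wells and 100% = parthenolide positive control wells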
Active calls of the source: *; ? = inconclusive; · = not tested or not shown.

SMILES | NSD2 inh | Wnt bcat act | TRPM1 prom inh | Glyco luc inh | PfHsp90 yeast 2 | MITF act
COc1nc(C)ccc1-c1noc(-c2ccncc2)n1 | 2 | 0 | -88 | -2 | 0 | 97*
CC(=O)n1nc(-c2ccc(C)cc2)nc1NCc1ccco1 | -2 | 11 | -98 | 0 | 4 | 105*
CN(CC(=O)Nc1cccc(F)c1)C(=O)c1cn(-c2ccccc2)nc1-c1ccc(Cl)cc1 | 0 | 6 | 21 | -2 | 98* | -20
COC(=O)c1ccc(COc2cc(C)ccc2C)o1 | 0 | 7 | -73 | 1 | -19 | 82*
CCC(=O)N1CCC1(C)C(=O)Nc1cnc2ccccc2c1 (stereo unspecified) | 0 | 2 | · | 0 | · | ·
O=C1c2ccccc2NC(c2ccc(-c3ccccc3F)o2)N1O (stereo unspecified) | · | ? | -88 | -1 | · | ?
O=S(=O)(Nc1nc2ccccc2nc1N1CCc2ccccc2C1)c1ccc(Br)cc1 | 0 | · | -28 | -13 | 15 | 34
CC1CCCC(NC(=O)CSc2nnc(-c3cccnc3)o2)C1C (stereo unspecified) | -2 | -1 | · | -2 | · | ·
COCCCn1c(SCC(=O)N2CCOCC2)nnc1-c1ccco1 | 0 | -3 | -2 | 4 | 20 | 0
Cc1nc(Cc2ccccc2)sc1CC#N | 0 | 51* | 4 | -1 | 1 | -2
Clc1ccccc1-c1nc2ccccc2[nH]1 | -2 | 48* | -66 | -2 | 9 | ·
Cc1c(C)c2c(C)nn(-c3ccccc3)c2[nH]c1=O | -1 | · | 11 | 1 | 4 | ·
COc1ccc(C)cc1NC(=O)CSc1nnnn1Cc1ccccc1 | -5 | 44* | 6 | -3 | -42 | -5
O=C(NN1C(=O)/C(=C/c2ccc(O)c([N+](=O)[O-])c2)SC1=S)c1ccccc1Cl | 15 | -1 | 13 | -1 | 104* | -14
CCOc1ccc(/C=C2\CCc3ccccc3C2=O)cc1 | -2 | 10 | -96 | -15 | 12 | 95*
Nc1c(C(=O)Nc2ccc3c(c2)OCCO3)nnn1Cc1cccc(Br)c1 | 2 | 42* | -101 | -5 | -24 | 102*
O=[N+]([O-])c1cc(Cl)c(O)c2ncccc12 | 24 | 1 | 23 | 3 | 98* | -24
COc1cc(OC)cc(C(=O)NNC(=O)c2ccccn2)c1 | -2 | -5 | 21 | -6 | -2 | -19
Cc1ccc(C(=O)N/N=C/c2ccc([N+](=O)[O-])s2)cc1 | · | · | 105* | -7 | -8 | -104
NC1=NC(=Nc2cccc(S(N)(=O)=O)c2)c2ccccc21 | 1 | 0 | 14 | 1 | 6 | -14
O=C(CC(Nc1ccccc1)C(=O)O)c1ccccc1 (stereo unspecified) | 5 | · | -104 | -11 | 3 | 101*
Cc1cccc(C)c1-n1nnnc1C1(C)CCC(=O)N1CC1CCCCC1 (stereo unspecified) | · | -2 | · | · | · | ·
Cc1ccccc1Nc1nc(N)nc(COC(=O)c2ccc3c(c2)OCCO3)n1 | -8 | 0 | · | 2 | · | ·
C=CCn1c(C)csc1=Nc1ccc(C(C)=O)cc1 | 2 | 4 | -34 | -1 | -3 | 37
Nc1c(C(=O)C2CC2)sc2nc3c(cc12)CCC3 | -6 | 8 | -113 | 1 | 32 | 117*
SMILES | NSD2 inh | Wnt bcat act | TRPM1 prom inh | Glyco luc inh | PfHsp90 yeast 2 | MITF act
CC(/C=N/NC(=O)c1cc(C(C)(C)C)[nH]n1)=C\c1ccccc1 | 0 | · | 4 | 3 | · | -4
CCc1cccc(NC(=O)NC2CCCCC2)c1 | 3 | · | -13 | -1 | -9 | 7
O=C(OCC(=O)N1CCCCCC1)c1cccs1 | -4 | · | -35 | -4 | 16 | 37
C[C@@H]1ON(C)[C@H]2C[C@H]3c4[nH]c5c(-c6cccc(Cl)c6)cccc5c4CCN3C(=O)[C@@H]12 | · | -6 | · | · | · | ·
O=C(/C(=C\c1ccccc1)c1nc2ccccc2[nH]1)c1ccc(Cl)cc1 | 0 | · | 20 | 34* | 104* | -18
O=C(CCNC(=O)c1ccccc1Cl)Nc1cccc(S(=O)(=O)N2CCOCC2)c1 | -2 | -1 | 4 | 1 | -7 | 1
CC(C)c1ccc(NC(=O)C2=NNC(=O)CC2)cc1 | -2 | ? | -84 | -4 | 9 | 78
Cc1ccc(C(=O)NCCCc2ccccc2)c(Cl)c1 | -3 | 18 | -96 | -4 | -1 | 101*
CC1CCCN(C(=O)CN2C(=O)NC(C)(c3ccc4ccccc4c3)C2=O)C1 (stereo unspecified) | -2 | 0 | -3 | 7 | 40 | 4
Cc1ccccc1-c1nc2ccccc2[nH]1 | -3 | · | -57 | 1 | -18 | 57
c1ccc(-c2nnc(-c3ccco3)o2)cc1 | · | · | -56 | -2 | 22 | ·
Cc1ccc(-c2nc3ncccc3o2)cc1NC(=O)c1ccc([N+](=O)[O-])o1 | 2 | · | 82* | 36* | -31 | -81
O=C(NCc1ccc(F)cc1)C1CCCN1S(=O)(=O)c1ccc(F)cc1 (stereo unspecified) | 0 | · | · | 0 | · | ·
NC(=O)C1CCN(C2CC(=O)N(c3ccc(F)c(Cl)c3)C2=O)CC1 (stereo unspecified) | 0 | · | 1 | 1 | 104* | -3
NC(=O)c1sc2nc3c(cc2c1N)CCCCCC3 | 1 | 7 | -70 | -2 | 3 | 74
O[C@@H]1COC(Nc2ccc(N=Nc3ccccc3)cc2)C[C@@H]1O (stereo partly specified) | -6 | 46* | · | · | · | ·
c1ccc(N=NC2=NN(c3ccccc3)CS2)cc1 | 27 | 54* | · | -2 | · | ·
CCC(=O)Nc1cc(SCCO)cc([N+](=O)[O-])c1 | 2 | · | -1 | 2 | 5 | 1
Oc1ccc(Cl)cc1C=NN1CCCCCC1 | 0 | 49* | -45 | -4 | · | 47
O=C(CSc1nnc(-c2ccncc2)n1-c1ccc(Cl)cc1)c1ccc(Cl)c(Cl)c1 | -1 | · | · | · | · | ·
COC(=O)CSc1nc2ccccc2c(=O)n1C | -11 | 42* | -5 | 1 | 9 | 3
COc1cc2c3cc1Oc1cc(ccc1O)C[C@@H]1c4c(cc(OC)c(O)c4Oc4ccc(cc4)C[C@@H]3N(C)CC2)CC[N+]1(C)C | 9 | · | · | · | · | ·
CCN1C[C@@H]2[C@@H]3C(=O)N(Cc4ccccc4)C(=O)[C@@H]3[C@](CC)(C(=O)OC)N2C1=NCc1ccccc1 | · | 0 | -2 | 0 | 7 | 7
N/C(=N\OC(=O)Cc1cccs1)c1ccccc1 | -1 | · | -74 | -2 | -6 | ·
Cc1ccc(C(=O)N2CCN(S(=O)(=O)c3ccc(C(C)C)cc3)CC2)s1 | 0 | -3 | 16 | -1 | · | -14
